MPTP inh: permeability transition pore inhibition; isolated mouse mitochondria, Ca2+ swelling absorbance, 30 min; inhibition, % at 10 µM; hit rate 1.4% among 360,000;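 active = inhibition of 50% or more, scaled per plate between neutral and stimulator controls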;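 note: 0% = DMSO wells given calcium and 100% = 1 mM EGTA wells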
GRIN3A LBD mod: modulates the human NR3A ligand-binding domain | NR3A LBD differential scanning fluorimetry, Tm shift; 0% = protein alone, 100% = glycine-bound protein | Tm shift relative to glycine control, % at 25 µM | hit rate 2.5% among 340,000 | AID 1259313;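 active = melting temperature shift of at least 10% of the positive control shift, at one fixed dose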
Myeloid diff 2: myeloid differentiation induction; ER-HoxA9 myeloid progenitors, lysozyme-GFP differentiation, flow cytometry; calls only at 10 µM; hit rate 1% among 360,000; AID 624256;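 active = normalized GFP-positive differentiation at or above the plate's own cutoff, the solvent-only control mean plus 3 SD; inconclusive = no clear call, values can overlap the other calls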;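 note: cells exposed to compound for four days before flow analysis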
rCAG binder: r(CAG) repeat RNA binding. TO-PRO-1 dye displacement fluorescence. inhibition, % at 3 µM. hit rate 1.3% among 370,000. AID 651821;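 active = inhibition above the plate cutoff, the mean of all test compounds on that plate plus 3 SD, cut at about 35% in these data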;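 note: 0% = DMSO alone and 100% = 100 µM mitoxantrone as full dye displacement; higher means more dye released from RNA so lower well fluorescence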
FAS TE block: inhibitors of human fatty acid synthase thioesterase domain; inhibition, % at 15 µM; P49327; hit rate 0.67% among 360,000; recombinant FAS-TE, OMFH fluorogenic substrate, fluorescence endpoint;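 active = compounds whose normalised, plate-corrected inhibition of enzyme fluorescence in the single-dose primary screen is 50% or more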;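 note: 0% = DMSO with enzyme and 100% = substrate without enzyme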
rCAG bind conf: r(CAG) RNA repeat binding, confirmation. shares compounds with rCAG binder. TO-PRO-1 dye displacement fluorescence. inhibition, % at 3 µM. hit rate 70% among 4,300;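 active = inhibition above a per-plate cutoff, the mean inhibition of sample wells plus 3 SD, cut at about 35% in these data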;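 note: loss of TO-PRO-1 fluorescence as compound displaces dye from 1x1 AA loop RNA; 0% = DMSO only wells and 100% = 100 µM mitoxantrone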
dCAG dye counter: disrupts DNA CAG TO-PRO-1 complex, flagging rCAG hits; inhibition, % at 3 µM; d(CAG) DNA oligo TO-PRO-1 dye displacement, fluorescence; hit rate 94% among 4,300; shares compounds with rCAG binder;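 active = inhibition above its plate's cutoff, the mean test-well inhibition plus 3 SD, cut at about 4.8% in these data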;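 note: 0% = DNA dye mix with DMSO and 100% = 100 µM mitoxantrone; hits displace the dye from DNA and so lower well fluorescence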
dCAG dye DR: counter-screen for rCAG binders: inhibitors of DNA CAG TO-PRO-1 complex; hit rate 20% among 250; IC50, µM; shares compounds with rCAG binder; AID 686960; DNA CAG/GTC duplex TO-PRO-1 dye displacement fluorescence; in the data active = IC50 below about 10 µM
Active calls of the source: *. Only some compounds are listed: those with a hit (about 5.7% of all), similar ones and a draw of the others.

Results for O=C(Nc1cc(-c2ccccc2)sc1C(=O)O)c1cccc(F)c1 ?
MPTP inh: 2; GRIN3A LBD mod: 3; Myeloid diff 2: inactive; rCAG binder: 73*; FAS TE block: 6; rCAG bind conf: 70*; dCAG dye counter: 33*; dCAG dye DR: 4*

Results for O=C(O)c1ccccc1Nc1cccc(OCc2ccc3ccccc3n2)c1 ?
MPTP inh: 3; GRIN3A LBD mod: -19; Myeloid diff 2: inactive; rCAG binder: 70*; FAS TE block: 3; rCAG bind conf: 71*; dCAG dye counter: 31*; dCAG dye DR: inactive

Results for NC(COCc1ccccc1)c1csc(NC(=O)Nc2cccc(Cl)c2)n1 (configuration not stated) ?
MPTP inh: 4; Myeloid diff 2: inactive; rCAG binder: 48*; FAS TE block: -22; rCAG bind conf: 24; dCAG dye counter: 5.5*

How did CC(=O)Oc1cccc(C(=O)Nc2cccc(C(=O)Nc3ccccc3C(=O)O)c2)c1 do in these assays?
MPTP inh: 0; GRIN3A LBD mod: 0; Myeloid diff 2: inactive; rCAG binder: 56*; FAS TE block: -2; rCAG bind conf: 37*; dCAG dye counter: 8.4*

How did Cc1ccc(Sc2ccc(S(=O)(=O)Nc3ccc(CC(=O)O)cc3)cc2)cc1C do in these assays?
MPTP inh: -2; GRIN3A LBD mod: -12; Myeloid diff 2: inactive; rCAG binder: 52*; FAS TE block: 4; rCAG bind conf: 44*; dCAG dye counter: 14*

What do the screens show for `Cc1ccc(S(=O)(=O)Nc2c(O)c3ccccc3oc2=O)cc1`?
MPTP inh: -3; GRIN3A LBD mod: 3; Myeloid diff 2: inactive; rCAG binder: 1; FAS TE block: -5

What do the screens show for `C=CC[C@]12C[C@@]3(O[C@H](c4ccc(C(F)(F)F)cc4)N=C3C[C@H](c3ccc(OC)cc3)[C@H]1C)N(Cc1ccncc1)C2=O`?
rCAG binder: 4

What do the screens show for `O=c1c2ccccc2oc2cc(-c3ccc4[nH]ccc4c3)ccc12`?
MPTP inh: 0; GRIN3A LBD mod: 8; Myeloid diff 2: inactive; rCAG binder: 35*; FAS TE block: 27; rCAG bind conf: 22; dCAG dye counter: 11*

Results for CCOC(=O)N(C)[C@H]1C[C@H]2c3[nH]c4c(-c5cccc(C)c5)cccc4c3CCN2C[C@H]1[C@H](C)O ?
rCAG binder: 7

Results for CCOC(=O)C1=C(C)N=c2s/c(=C/c3ccc(OCC(=O)O)cc3)c(=O)n2C1c1ccc(SC)cc1 (configuration not stated) ?
MPTP inh: 4; Myeloid diff 2: inactive; FAS TE block: 5

How did Oc1ccc(C=NNc2ccccn2)c(O)c1 do in these assays?
MPTP inh: 0; GRIN3A LBD mod: 4; Myeloid diff 2: inactive; rCAG binder: 2; FAS TE block: -5

How did O=C(O)C1=CC[C@@H](c2ccc(Cl)cc2)N(S(=O)(=O)c2ccc(Cl)cc2)[C@H]1c1ccccc1 do in these assays?
MPTP inh: 3; GRIN3A LBD mod: -17; Myeloid diff 2: inactive; rCAG binder: 65*; FAS TE block: 17; rCAG bind conf: 69*; dCAG dye counter: 30*

Results for N#Cc1ccccc1NC(=O)Nc1cccc(Cl)c1 ?
MPTP inh: 2; GRIN3A LBD mod: 0; Myeloid diff 2: inactive; rCAG binder: -2; FAS TE block: -6

How did O=S(=O)(O)c1ccc(N2N=C(c3ccccc3)CC2c2ccccc2)cc1 (configuration not stated) do in these assays?
MPTP inh: 1; GRIN3A LBD mod: 0; Myeloid diff 2: inactive; rCAG binder: 79*; FAS TE block: 2; rCAG bind conf: 56*; dCAG dye counter: 19*

What do the screens show for `COc1ccc(C2=Cc3ccccc3C(CC(=O)C3CC3)N2c2ccc(C#CCCO)cc2)cc1` (configuration not stated)?
MPTP inh: -2; Myeloid diff 2: inactive; rCAG binder: 9; FAS TE block: 8

How did Fc1cccc(Cn2ccc3ccc(-c4ccc5ccn(Cc6cccc(F)c6)c5c4)cc32)c1 do in these assays?
rCAG binder: 7
